Test results reported in the supplement of paper PMC10849652.
Of roughly 7,900 targets only a part is listed; those with a hit were picked by preference. About 0.6% of all pairs of compound and target were hits. Values without a mark were called inactive.

Key:
Assay in all cases: log2 fold change, soluble protein after heating vs DMSO (PISA); higher = thermal stabilisation; K562 cells, 10 uM, 30 min; active = over 0.2 and 3.5 SD of the protein, either way, in both replicates (recomputed)
[1] = compound: COC1=CC=C(C=C1)CN2C=CC3=C2C=C(C=C3)C(=O)NO
Outline: (§1)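 Soluble protein was defined as the supernatant after 21,000xg for 90 min. It came from K562 cells at 2×10^6 cells/mL given 10 μM compound for 30 min, heated in aliquots for 3 min across 48°C-58°C, pooled, and extracted in PBS with 0.5% NP-40 at 4°C, and was quantified by TMTpro 16plex LC-MS/MS with equalised channel sums. Thermal stability against control samples, from duplicates, is reported as log2 fold change.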

[2] = compound: CON(C)C(=O)N1N=C(c2cc(F)ccc2F)S[C@@]1(CCCN)c1ccccc1 [filanesib]
Outline: as §1

[3] = compound: CO[C@H]1C[C@@H]2CC[C@@H](C)[C@@](O)(O2)C(=O)C(=O)N2CCCC[C@H]2C(=O)O[C@H]([C@H](C)C[C@@H]2CC[C@H](n3cnnn3)[C@H](OC)C2)CC(=O)[C@H](C)/C=C(\C)[C@@H](O)[C@@H](OC)C(=O)[C@H](C)C[C@H](C)/C=C/C=C/C=C/1C [zotarolimus]
Outline: as §1

[4] = compound: COc1cc(C(=O)O)ccc1NC(=O)[C@@H]1N[C@@H](CC(C)(C)C)[C@](C#N)(c2ccc(Cl)cc2F)[C@H]1c1cccc(Cl)c1F [idasanutlin]
Outline: as §1

[5] = compound: COc1cc(Nc2ncc3c(n2)-c2ccc(Cl)cc2C(c2c(F)cccc2OC)=NC3)ccc1C(=O)O [alisertib]
Outline: as §1

[6] = compound: COc1cc2nc(-c3cc(F)ccc3O)nc(N[C@@H]3CNC[C@H]3C(C)(C)O)c2cc1OC
Outline: as §1

[7] = compound: COc1cc2ncnc(Nc3ccc(F)c(Cl)c3)c2cc1OCCCN1CCOCC1 [gefitinib]
Outline: as §1

[8] = compound: COc1cccc2cc(-c3nc([C@H]4CC[C@H](C(=O)O)CC4)n4ncnc(N)c34)[nH]c12
Outline: as §1

[9] = compound: CS(=O)(=O)CCNCc1ccc(-c2ccc3ncnc(Nc4ccc(OCc5cccc(F)c5)c(Cl)c4)c3c2)o1 [lapatinib]
Outline: as §1

[10] = compound: CS(=O)(=O)N1CCN(Cc2cc3nc(-c4cccc5[nH]ncc45)nc(N4CCOCC4)c3s2)CC1 [pictilisib]
Outline: as §1

UniProt Q15738, sequence (Q15738 whole entry, looked up): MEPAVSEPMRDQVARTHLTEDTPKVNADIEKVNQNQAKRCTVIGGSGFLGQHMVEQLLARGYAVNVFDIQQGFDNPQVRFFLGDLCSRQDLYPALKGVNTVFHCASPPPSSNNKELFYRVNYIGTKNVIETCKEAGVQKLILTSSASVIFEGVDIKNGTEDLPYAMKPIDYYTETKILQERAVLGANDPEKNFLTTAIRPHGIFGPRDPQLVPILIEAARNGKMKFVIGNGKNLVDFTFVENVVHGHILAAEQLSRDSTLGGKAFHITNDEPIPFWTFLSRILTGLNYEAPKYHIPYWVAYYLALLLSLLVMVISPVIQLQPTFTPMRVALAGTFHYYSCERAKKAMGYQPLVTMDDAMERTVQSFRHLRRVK
UniProt Q96MF7, sequence (Q96MF7 whole entry, looked up): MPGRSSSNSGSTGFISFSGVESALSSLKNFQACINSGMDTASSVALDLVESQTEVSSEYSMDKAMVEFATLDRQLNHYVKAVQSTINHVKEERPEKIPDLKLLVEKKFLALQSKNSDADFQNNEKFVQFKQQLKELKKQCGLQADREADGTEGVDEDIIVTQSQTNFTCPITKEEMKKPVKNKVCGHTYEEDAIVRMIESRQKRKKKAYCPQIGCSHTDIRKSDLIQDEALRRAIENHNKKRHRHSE
UniProt P00846, sequence (P00846 whole entry, looked up): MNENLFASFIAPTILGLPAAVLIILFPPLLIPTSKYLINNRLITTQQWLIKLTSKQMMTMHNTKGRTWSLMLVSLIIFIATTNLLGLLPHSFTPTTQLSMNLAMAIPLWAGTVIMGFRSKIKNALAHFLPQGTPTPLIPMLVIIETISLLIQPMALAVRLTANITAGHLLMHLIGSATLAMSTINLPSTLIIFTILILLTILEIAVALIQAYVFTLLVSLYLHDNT
UniProt Q8N573, sequence (Q8N573 whole entry, looked up): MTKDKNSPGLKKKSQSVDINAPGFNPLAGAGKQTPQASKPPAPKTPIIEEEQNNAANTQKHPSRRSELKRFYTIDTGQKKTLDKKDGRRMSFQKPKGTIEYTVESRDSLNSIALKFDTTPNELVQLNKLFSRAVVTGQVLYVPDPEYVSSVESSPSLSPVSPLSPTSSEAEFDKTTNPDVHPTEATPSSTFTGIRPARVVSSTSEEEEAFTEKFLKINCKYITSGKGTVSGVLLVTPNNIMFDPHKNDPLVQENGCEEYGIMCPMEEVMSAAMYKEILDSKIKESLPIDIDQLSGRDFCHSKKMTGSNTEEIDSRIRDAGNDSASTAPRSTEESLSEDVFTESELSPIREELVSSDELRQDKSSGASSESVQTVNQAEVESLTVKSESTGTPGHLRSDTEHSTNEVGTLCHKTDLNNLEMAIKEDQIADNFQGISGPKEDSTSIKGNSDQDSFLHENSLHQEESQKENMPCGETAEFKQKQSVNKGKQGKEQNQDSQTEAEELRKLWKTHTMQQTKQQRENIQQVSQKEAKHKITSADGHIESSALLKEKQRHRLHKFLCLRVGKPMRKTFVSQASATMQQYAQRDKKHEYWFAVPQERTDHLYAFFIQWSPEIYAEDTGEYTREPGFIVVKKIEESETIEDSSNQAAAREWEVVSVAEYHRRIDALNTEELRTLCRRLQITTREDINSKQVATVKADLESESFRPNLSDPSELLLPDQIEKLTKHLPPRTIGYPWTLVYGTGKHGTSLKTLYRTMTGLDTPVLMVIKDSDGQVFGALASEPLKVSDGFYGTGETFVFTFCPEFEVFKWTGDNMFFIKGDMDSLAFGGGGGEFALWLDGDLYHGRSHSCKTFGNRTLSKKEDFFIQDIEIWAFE
UniProt Q330K2, sequence (Q330K2 whole entry, looked up): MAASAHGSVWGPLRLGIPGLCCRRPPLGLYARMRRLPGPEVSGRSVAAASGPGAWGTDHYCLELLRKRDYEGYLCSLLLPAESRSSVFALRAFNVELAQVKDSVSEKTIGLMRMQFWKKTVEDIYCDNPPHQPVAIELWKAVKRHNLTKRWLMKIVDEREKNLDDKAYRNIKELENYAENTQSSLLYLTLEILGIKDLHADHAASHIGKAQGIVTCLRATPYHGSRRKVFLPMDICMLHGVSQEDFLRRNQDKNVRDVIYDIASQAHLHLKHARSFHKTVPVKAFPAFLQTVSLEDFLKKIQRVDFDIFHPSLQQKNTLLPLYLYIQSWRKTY
UniProt Q7L1V2, sequence (Q7L1V2 whole entry, looked up): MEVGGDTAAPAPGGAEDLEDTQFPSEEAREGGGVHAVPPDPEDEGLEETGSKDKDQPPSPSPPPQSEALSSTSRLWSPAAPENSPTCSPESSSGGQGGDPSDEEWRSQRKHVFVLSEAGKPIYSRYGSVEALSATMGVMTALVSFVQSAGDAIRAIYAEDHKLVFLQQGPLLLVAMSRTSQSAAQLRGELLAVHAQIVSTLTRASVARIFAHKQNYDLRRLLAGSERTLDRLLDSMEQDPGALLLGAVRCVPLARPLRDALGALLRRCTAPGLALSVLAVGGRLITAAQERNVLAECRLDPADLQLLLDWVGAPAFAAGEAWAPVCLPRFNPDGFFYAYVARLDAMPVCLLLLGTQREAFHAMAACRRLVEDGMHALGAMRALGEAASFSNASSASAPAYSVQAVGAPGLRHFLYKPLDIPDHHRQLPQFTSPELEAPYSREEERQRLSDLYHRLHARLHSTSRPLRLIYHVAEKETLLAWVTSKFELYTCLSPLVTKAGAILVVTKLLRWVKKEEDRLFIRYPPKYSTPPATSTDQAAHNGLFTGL
UniProt P04181, sequence (P04181 whole entry, looked up): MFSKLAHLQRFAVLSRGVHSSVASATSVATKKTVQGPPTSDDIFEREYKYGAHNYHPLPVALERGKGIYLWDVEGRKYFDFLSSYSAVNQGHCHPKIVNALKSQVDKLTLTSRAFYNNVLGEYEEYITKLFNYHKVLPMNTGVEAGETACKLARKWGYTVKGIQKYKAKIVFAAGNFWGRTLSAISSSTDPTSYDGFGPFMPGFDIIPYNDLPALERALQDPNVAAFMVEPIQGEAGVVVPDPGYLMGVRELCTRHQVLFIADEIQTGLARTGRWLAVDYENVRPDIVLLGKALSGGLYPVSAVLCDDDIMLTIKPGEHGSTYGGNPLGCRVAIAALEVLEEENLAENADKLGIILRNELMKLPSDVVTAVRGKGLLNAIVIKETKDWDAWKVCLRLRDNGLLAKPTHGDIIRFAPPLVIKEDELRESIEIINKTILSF
UniProt Q9HAN9, sequence (Q9HAN9 whole entry, looked up): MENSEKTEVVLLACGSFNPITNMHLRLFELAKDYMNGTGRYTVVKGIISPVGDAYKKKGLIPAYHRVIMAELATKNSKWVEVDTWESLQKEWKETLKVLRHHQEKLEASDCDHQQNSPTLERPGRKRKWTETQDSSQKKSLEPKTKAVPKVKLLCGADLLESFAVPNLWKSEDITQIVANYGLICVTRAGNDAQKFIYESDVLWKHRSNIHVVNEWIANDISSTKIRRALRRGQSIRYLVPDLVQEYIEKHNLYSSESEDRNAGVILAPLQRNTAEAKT
UniProt Q86WQ0, sequence (Q86WQ0 whole entry, looked up): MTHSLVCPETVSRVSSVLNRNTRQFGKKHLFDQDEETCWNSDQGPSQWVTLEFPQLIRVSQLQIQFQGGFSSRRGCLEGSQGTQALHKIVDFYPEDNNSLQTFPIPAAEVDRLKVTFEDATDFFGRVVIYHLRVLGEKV
UniProt Q08J23, sequence (Q08J23 whole entry, looked up): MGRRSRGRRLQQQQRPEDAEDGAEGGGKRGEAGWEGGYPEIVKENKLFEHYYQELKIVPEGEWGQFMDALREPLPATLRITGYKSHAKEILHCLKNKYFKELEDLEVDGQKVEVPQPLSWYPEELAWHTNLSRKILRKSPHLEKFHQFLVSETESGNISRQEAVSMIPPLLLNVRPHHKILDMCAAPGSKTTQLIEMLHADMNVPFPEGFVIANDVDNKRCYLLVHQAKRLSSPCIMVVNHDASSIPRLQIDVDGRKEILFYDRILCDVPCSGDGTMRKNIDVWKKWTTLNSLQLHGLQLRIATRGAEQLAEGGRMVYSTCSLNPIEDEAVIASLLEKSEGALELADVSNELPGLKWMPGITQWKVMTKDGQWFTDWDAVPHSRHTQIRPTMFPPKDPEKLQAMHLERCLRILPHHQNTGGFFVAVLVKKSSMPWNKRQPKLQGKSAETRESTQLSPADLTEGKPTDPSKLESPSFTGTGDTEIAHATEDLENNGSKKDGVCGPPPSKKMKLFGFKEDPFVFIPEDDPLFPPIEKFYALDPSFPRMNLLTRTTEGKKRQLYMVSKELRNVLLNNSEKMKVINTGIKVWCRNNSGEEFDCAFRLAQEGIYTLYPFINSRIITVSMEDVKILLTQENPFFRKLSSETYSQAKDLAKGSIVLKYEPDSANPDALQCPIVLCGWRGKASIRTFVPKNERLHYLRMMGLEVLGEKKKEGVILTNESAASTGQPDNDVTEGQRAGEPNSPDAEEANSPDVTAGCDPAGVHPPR
UniProt P56556, sequence (P56556 whole entry, looked up): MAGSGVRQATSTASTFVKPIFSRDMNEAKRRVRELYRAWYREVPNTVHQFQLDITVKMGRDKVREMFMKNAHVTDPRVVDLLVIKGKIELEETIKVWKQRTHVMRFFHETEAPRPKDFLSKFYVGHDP
UniProt Q8WVJ2, sequence (Q8WVJ2 whole entry, looked up): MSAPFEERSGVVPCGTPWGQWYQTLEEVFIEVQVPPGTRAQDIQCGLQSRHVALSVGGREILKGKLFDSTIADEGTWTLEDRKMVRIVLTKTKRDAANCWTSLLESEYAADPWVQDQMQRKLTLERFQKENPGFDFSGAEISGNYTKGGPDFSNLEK
UniProt Q9UI09, sequence (Q9UI09 whole entry, looked up): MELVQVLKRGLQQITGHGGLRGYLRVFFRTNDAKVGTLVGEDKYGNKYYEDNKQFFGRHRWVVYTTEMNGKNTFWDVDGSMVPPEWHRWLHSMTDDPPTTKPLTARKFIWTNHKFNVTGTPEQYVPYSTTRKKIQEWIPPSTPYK
UniProt Q96DE0, sequence (Q96DE0 whole entry, looked up): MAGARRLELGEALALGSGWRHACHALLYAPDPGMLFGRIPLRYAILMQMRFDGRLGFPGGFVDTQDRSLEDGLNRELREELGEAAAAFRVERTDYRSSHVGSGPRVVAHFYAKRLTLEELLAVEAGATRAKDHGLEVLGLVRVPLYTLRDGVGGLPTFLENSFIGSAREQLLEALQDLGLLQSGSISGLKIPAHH

Target | log2 fold change [1] | log2 fold change [2] | log2 fold change [3] | log2 fold change [4] | log2 fold change [5] | log2 fold change [6] | log2 fold change [7] | log2 fold change [8] | log2 fold change [9] | log2 fold change [10]
NDUFA12 (UniProt Q9UI09) | -0.011 | -0.071 | 0.002 | -0.213 | 0.019 | -0.167 | -0.086 | 0.056 | -0.04 | 0.023
NBN (UniProt O60934) | -0.039 | -0.007 | 0.039 | -0.053 | 0.057 | 0.028 | 0.03 | -0.019 | 0.008 | -0.035
NOP56 (UniProt O00567) | -0.083 | 0.605 (active) | 0.136 | 0.345 | 0.007 | 0.045 | -0.046 | -0.078 | 0.098 | 0.013
NUCKS1 (UniProt Q9H1E3) | -0.035 | 0.051 | -0.031 | -0.011 | -0.071 | 0.182 | -0.001 | 0.02 | -0.064 | -0.011
OXSR1 (UniProt O95747) | 0.014 | -0.009 | -0.007 | -0.068 | -0.073 | 0.018 | -0.007 | 0.034 | -0.033 | 0.028
NMNAT1 (UniProt Q9HAN9) | -0.168 | 0.354 | -0.023 | 0.154 | -0.115 | 0.132 | -0.022 | -0.102 | 0.018 | -0.014
NSMCE2 (UniProt Q96MF7) | -0.029 | 0.045 | 0.018 | 0.027 | -0.076 | 0.018 | -0.009 | -0.018 | 0.023 | -0.233 (active)
PAAF1 (UniProt Q9BRP4) | -0.013 | -0.082 | -0.008 | -0.026 | -0.062 | 0.026 | -0.002 | 0.047 | 0.027 | 0.048
MRPL34 (UniProt Q9BQ48) | -0.074 | 0.081 | 0.072 | 0.029 | -0.089 | -0.045 | -0.105 | -0.164 | 0.028 | -0.102
OSBP (UniProt P22059) | -0.018 | 0.009 | 0.007 | -0.019 | -0.046 | 0.086 | 0.019 | -0.009 | 0 | 0.004
NUDT16 (UniProt Q96DE0) | -0.033 | -0.018 | 0.1 | -0.01 | -0.168 | 0.025 | 0.005 | 0.112 | 0.054 | 0.045
NSUN2 (UniProt Q08J23) | -0.153 | -0.002 | -0.046 | 0.021 | -0.022 | -0.235 | 0.015 | -0.003 | 0.035 | -0.088
NUP107 (UniProt P57740) | -0.005 | 0.233 | 0.032 | 0.026 | 0.007 | -0.116 | -0.073 | -0.04 | 0.137 | -0.13
NSDHL (UniProt Q15738) | 0.006 | -0.11 | 0.04 | 0.208 | 0.033 | -0.062 | 0.021 | 0 | 0.185 | 0.023
NFATC2IP (UniProt Q8NCF5) | -0.008 | -0.015 | -0.021 | -0.141 | 0.01 | 0.026 | 0 | 0.056 | 0.029 | 0.098
NDUFAF6 (UniProt Q330K2) | 0.183 | -0.177 | -0.006 | 0.03 | -0.199 | -0.165 | -0.018 | 0.061 | -0.007 | 0
MON1B (UniProt Q7L1V2) | -0.012 | 0.029 | -0.008 | -0.056 | -0.136 | 0.065 | -0.012 | 0.037 | 0.055 | 0.029
NCOA7 (UniProt Q8NI08) | -0.043 | -0.046 | 0.035 | -0.034 | -0.034 | 0.043 | -0.014 | 0.014 | 0.01 | -0.045
NDUFA6 (UniProt P56556) | 0.097 | -0.035 | 0.05 | -0.383 (active) | 0.044 | 0.048 | -0.004 | 0.068 | 0.097 | 0.087
NR2C2AP isoform 2 (UniProt Q86WQ0) | 0.101 | 0.01 | -0.014 | -0.062 | -0.066 | -0.034 | -0.01 | 0.093 | -0.011 | 0.08
MYL12B (UniProt O14950) | -0.008 | -0.052 | 0.111 | -0.064 | -0.06 | 0.022 | -0.001 | -0.018 | 0.047 | -0.015
NUDCD2 (UniProt Q8WVJ2) | 0.072 | -0.016 | 0.065 | 0.075 | -0.011 | 0.117 | 0.083 | -0.018 | -0.038 | 0.014
OXR1 (UniProt Q8N573) | -0.018 | -0.078 | 0.009 | -0.014 | -0.059 | 0.034 | 0.003 | 0.018 | 0.011 | 0.164
NIBAN1 (UniProt Q9BZQ8) | 0.055 | 0.028 | 0.028 | -0.007 | -0.052 | -0.043 | -0.032 | -0.062 | -0.015 | 0
MRPS35 (UniProt P82673) | 0.018 | 0.024 | 0.051 | -0.168 | -0.04 | 0.026 | -0.054 | -0.13 | 0.022 | -0.021
MT-ATP6 (UniProt P00846) | -0.018 | -0.036 | -0.022 | -0.084 | -0.05 | 0.133 | 0.05 | 0.055 | -0.105 | 0.208
OAT (UniProt P04181) | -0.028 | -0.183 | 0.03 | -0.054 | -0.025 | -0.095 | 0.011 | 0.004 | -0.076 | 0.12
